Measurements reported in PubChem BioAssay AID1159580 (chemical genetic matrix, 2015).
About 2,000 (36%) of roughly 5,500 compounds were called active. About 18% were inconclusive and are not listed. The list shows a part of the results. Unmarked numbers belong to inactive results. No stated cut-off is given here; in the data, active means normalized growth mostly below about 0.91 (no sharp cut-off); inconclusive means no clear call, values can overlap the other calls; inactive means mostly above about 0.92.

Assay: chemical genetic growth profiling, strain panel (AID 1159580);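 further: tested at 20 µM; growth read once vehicle control cultures reached saturation at 30 °C; 1 = growth at the plate median or of vehicle wells; lower values mean less growth of the strain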
Settings: S. cerevisiae deletion strains, growth OD

N#C/C(=C\c1ccc(C(F)(F)F)cc1)c1ccc(O)cc1
normalized growth (locus YAR019C, strain CDC15, active compounds read low): 0.969 | normalized growth (locus YBL105C, strain PKC1, active compounds read low): 0.968 | normalized growth (locus YBR135W, strain CKS1, active compounds read low): 0.965 | normalized growth (locus YBR136W, strain MEC1, active compounds read low): 0.97 | normalized growth (locus YBR160W, strain CDC28, active compounds read low): 0.976 | normalized growth (locus YDL017W, strain CDC7, active compounds read low): 0.966 | normalized growth (locus YDL028C, strain MPS1, active compounds read low): 0.976 | normalized growth (locus YDL101C, strain DUN1, active compounds read low): 0.979 | normalized growth (locus YDL108W, strain KIN28, active compounds read low): 0.972 | normalized growth (locus YDL132W, strain cdc53, active compounds read low): 0.973 | normalized growth (locus YDL214C, strain PRR2, active compounds read low): 0.478 (active) | normalized growth (locus YDR052C, strain DBF4, active compounds read low): 0.988 | normalized growth (locus YDR054C, strain cdc34, active compounds read low): 0.96 | normalized growth (locus YDR226W, strain ADK1, active compounds read low): 0.969 | normalized growth (locus YDR477W, strain SNF1, active compounds read low): 0.497 (active) | normalized growth (locus YER123W, strain YCK3, active compounds read low): 0.508 (active) | normalized growth (locus YER133W, strain GLC7, active compounds read low): 0.492 (active) | normalized growth (locus YFL009W, strain cdc4, active compounds read low): 0.967 | normalized growth (locus YFL029C, strain CAK1, active compounds read low): 0.978 | normalized growth (locus YFR003C, strain YPI1, active compounds read low): 0.971 | normalized growth (locus YFR019W, strain FAB1, active compounds read low): 0.647 (active) | normalized growth (locus YFR028C, strain CDC14, active compounds read low): 0.964 | normalized growth (locus YGR040W, strain KSS1, active compounds read low): 0.53 (active) | normalized growth (locus YGR052W, strain FMP48, active compounds read low): 0.5 (active) | normalized growth (locus YGR092W, strain DBF2, active compounds read low): 0.365 (active) | normalized growth (locus YHR030C, strain SLT2, active compounds read low): 0.308 (active) | normalized growth (locus YHR079C, strain IRE1, active compounds read low): 0.334 (active) | normalized growth (locus YHR082C, strain KSP1, active compounds read low): 0.492 (active) | normalized growth (locus YHR205W, strain SCH9, active compounds read low): 0.359 (active) | normalized growth (locus YIL147C, strain SLN1, active compounds read low): 0.974 | normalized growth (locus YJL095W, strain BCK1, active compounds read low): 0.464 (active) | normalized growth (locus YJL128C, strain PBS2, active compounds read low): 0.913 | normalized growth (locus YJL157C, strain FAR1, active compounds read low): 0.47 (active) | normalized growth (locus YJR016C, strain ILV3, active compounds read low): 0.974 | normalized growth (locus YJR066W, strain TOR1 (second series), active compounds read low): 0.29 (active) | normalized growth (locus YJR066W, strain TOR1, active compounds read low): 0.435 (active) | normalized growth (locus YKL048C, strain ELM1, active compounds read low): 0.411 (active) | normalized growth (locus YKL067W, strain YNK1, active compounds read low): 0.525 (active) | normalized growth (locus YKL101W, strain HSL1, active compounds read low): 0.465 (active) | normalized growth (locus YKL193C, strain SDS22, active compounds read low): 0.972 | normalized growth (locus YKL203C, strain TOR2, active compounds read low): 0.428 (active) | normalized growth (locus YLR113W, strain HOG1, active compounds read low): 0.431 (active) | normalized growth (locus YLR133W, strain CKI1, active compounds read low): 0.498 (active) | normalized growth (locus YLR403W, strain SFP1, active compounds read low): 0.445 (active) | normalized growth (locus YML070W, strain DAK1, active compounds read low): 0.535 (active) | normalized growth (locus YMR001C, strain CDC5, active compounds read low): 0.96 | normalized growth (locus YMR205C, strain PFK2 (second series), active compounds read low): 0.54 (active) | normalized growth (locus YMR277W, strain FCP1, active compounds read low): 0.963 | normalized growth (locus YNL006W, strain LST8, active compounds read low): 0.959 | normalized growth (locus YNL020C, strain ARK1, active compounds read low): 0.45 (active) | normalized growth (locus YNL161W, strain CBK1, active compounds read low): 0.967 | normalized growth (locus YNL183C, strain NPR1, active compounds read low): 0.467 (active) | normalized growth (locus YNL207W, strain RIO2, active compounds read low): 0.961 | normalized growth (locus YNL222W, strain SSU72, active compounds read low): 0.964 | normalized growth (locus YNL307C, strain MCK1 (second series), active compounds read low): 0.395 (active) | normalized growth (locus YOL078W, strain AVO1, active compounds read low): 0.973 | normalized growth (locus YOL136C, strain PFK27, active compounds read low): 0.492 (active) | normalized growth (locus YOR061W, strain CKA2, active compounds read low): 0.43 (active) | normalized growth (locus YOR119C, strain RIO1, active compounds read low): 0.498 (active) | normalized growth (locus YOR231W, strain MKK1, active compounds read low): 0.469 (active) | normalized growth (locus YOR329C, strain SCD5, active compounds read low): 0.962 | normalized growth (locus YPL031C, strain PHO85, active compounds read low): 0.421 (active) | normalized growth (locus YPL153C, strain RAD53, active compounds read low): 0.444 (active) | normalized growth (locus YPL204W, strain HRR25, active compounds read low): 0.453 (active) | normalized growth (locus YPL209C, strain IPL1, active compounds read low): 0.965 | normalized growth (locus YPL256C, strain CLN2, active compounds read low): 0.427 (active) | normalized growth (locus YPR025C, strain CCL1, active compounds read low): 0.971 | normalized growth (locus YPR106W, strain ISR1, active compounds read low): 0.965 | normalized growth (locus YPR111W, strain DBF20, active compounds read low): 0.953 | normalized growth (strain NNK1, active compounds read low): 0.95 | normalized growth (strain TSCII, active compounds read low): 0.967
